Measured values taken from PMC7862700, “An all-to-all approach to the identification of sequence-specific readers for epigenetic DNA modifications on cytosine”.

What was measured:
Experiment in all cases: DAPPL (digital affinity profiling via proximity ligation, sequencing); 10 mM Tris-HCl pH 7.5, 50 mM NaCl, 1 mM DTT, 4% glycerol, room temperature, 30 min; GST-TFs on glutathione beads, 16-mer random dsDNA library, 0.1% formaldehyde crosslink after washing; high values mean tight binding
FLI1 = target: T1, FLI1 (Homo sapiens, UniProt Q01543 1-452); settings: protein: recombinant; tags: N-terminal GST; dsDNA, one strand shown
T1 sequence: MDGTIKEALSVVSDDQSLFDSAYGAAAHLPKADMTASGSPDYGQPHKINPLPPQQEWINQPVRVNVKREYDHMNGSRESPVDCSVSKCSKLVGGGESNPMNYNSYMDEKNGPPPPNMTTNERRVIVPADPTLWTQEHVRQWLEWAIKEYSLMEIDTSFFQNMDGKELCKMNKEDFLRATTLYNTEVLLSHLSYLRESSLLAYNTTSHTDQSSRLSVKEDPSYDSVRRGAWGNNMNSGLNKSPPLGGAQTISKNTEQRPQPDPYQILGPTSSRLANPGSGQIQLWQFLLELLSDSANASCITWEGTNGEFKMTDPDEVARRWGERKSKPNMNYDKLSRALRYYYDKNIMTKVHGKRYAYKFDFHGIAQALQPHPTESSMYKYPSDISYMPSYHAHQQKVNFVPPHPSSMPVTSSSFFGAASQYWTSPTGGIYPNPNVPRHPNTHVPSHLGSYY
Outline: (§1)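 GST fusions of human transcription factors were expressed in yeast and captured with glutathione beads. Once given DNA barcodes and pooled alongside a tag-only sample, they were incubated for 30 min at room temperature with 200 nmole of a random double-stranded 16-mer DNA library in Tris/NaCl/DTT/glycerol buffer, then washed, crosslinked (0.1% formaldehyde), proximity-ligated, PCR-amplified and sequenced on an Illumina NextSeq500. The binding signal of each hexamer is its read frequency for a factor divided by its frequency for the tag-only sample.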

ELK1 = target: T2, ELK1 (Homo sapiens, UniProt P19419 1-428); settings: protein: recombinant; tags: N-terminal GST; dsDNA, one strand shown
T2 sequence: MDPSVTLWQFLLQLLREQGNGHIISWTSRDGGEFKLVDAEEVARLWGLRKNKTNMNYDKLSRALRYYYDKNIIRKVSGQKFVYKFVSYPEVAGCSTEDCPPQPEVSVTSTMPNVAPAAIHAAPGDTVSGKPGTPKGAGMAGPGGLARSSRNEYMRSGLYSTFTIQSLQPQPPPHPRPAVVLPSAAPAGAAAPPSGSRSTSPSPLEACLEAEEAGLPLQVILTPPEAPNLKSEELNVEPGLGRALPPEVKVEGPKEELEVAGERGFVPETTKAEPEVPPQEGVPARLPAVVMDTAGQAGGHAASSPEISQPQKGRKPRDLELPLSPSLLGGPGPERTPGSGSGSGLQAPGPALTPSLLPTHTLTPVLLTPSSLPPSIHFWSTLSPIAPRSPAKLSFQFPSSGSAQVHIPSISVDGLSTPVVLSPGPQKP
Outline: as §1

GABPA = target: T3, GABPA (Homo sapiens, UniProt Q06546 1-454); settings: protein: recombinant; tags: N-terminal GST; dsDNA, one strand shown
T3 sequence: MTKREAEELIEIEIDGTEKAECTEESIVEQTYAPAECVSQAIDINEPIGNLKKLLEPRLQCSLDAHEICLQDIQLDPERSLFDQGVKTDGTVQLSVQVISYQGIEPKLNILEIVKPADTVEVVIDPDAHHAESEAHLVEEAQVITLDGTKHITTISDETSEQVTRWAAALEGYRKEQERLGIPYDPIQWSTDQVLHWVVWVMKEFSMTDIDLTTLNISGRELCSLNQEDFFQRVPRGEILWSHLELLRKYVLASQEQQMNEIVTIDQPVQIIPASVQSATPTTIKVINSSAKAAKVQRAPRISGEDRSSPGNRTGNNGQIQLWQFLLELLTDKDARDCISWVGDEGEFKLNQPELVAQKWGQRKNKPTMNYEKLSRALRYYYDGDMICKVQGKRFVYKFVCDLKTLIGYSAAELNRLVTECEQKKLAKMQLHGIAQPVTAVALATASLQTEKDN
Outline: as §1

ERG = target: T4, ERG (Homo sapiens, UniProt P11308 1-479); settings: protein: recombinant; tags: N-terminal GST; dsDNA, one strand shown
T4 sequence: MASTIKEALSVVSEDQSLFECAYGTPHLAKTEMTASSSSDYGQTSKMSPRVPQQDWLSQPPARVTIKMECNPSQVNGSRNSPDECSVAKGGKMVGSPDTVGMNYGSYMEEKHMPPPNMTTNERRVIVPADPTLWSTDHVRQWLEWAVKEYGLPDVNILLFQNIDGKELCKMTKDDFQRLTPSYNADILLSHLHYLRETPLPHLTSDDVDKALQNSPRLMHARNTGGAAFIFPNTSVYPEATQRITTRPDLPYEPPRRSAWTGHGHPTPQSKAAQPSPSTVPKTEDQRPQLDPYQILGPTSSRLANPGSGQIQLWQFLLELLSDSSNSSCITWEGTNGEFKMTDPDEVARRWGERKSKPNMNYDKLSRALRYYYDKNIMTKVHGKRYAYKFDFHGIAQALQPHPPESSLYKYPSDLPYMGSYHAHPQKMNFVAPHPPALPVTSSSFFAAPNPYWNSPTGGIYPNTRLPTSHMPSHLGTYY
Outline: as §1

ELF1 = ELF1 (Homo sapiens, UniProt P32519 1-619); settings: protein: recombinant; tags: N-terminal GST; dsDNA, one strand shown
Outline: as §1

EHF = target: T5, EHF (Homo sapiens, UniProt Q9NZC4 1-300); settings: protein: recombinant; tags: N-terminal GST; dsDNA, one strand shown
T5 sequence: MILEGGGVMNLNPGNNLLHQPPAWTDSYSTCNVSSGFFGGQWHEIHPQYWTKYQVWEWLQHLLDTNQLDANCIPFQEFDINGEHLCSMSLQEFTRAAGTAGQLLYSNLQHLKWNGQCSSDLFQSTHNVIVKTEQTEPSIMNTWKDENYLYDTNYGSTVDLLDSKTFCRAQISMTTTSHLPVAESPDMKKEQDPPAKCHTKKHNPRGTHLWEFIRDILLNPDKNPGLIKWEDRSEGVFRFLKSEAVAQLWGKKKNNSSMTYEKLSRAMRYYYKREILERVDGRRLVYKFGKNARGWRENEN
Outline: as §1

SPI1 = SPI1 (Homo sapiens, UniProt P17947 1-270); settings: protein: recombinant; tags: N-terminal GST; dsDNA, one strand shown
Outline: as §1

SPIB = SPIB (Homo sapiens, UniProt Q01892 1-262); settings: protein: recombinant; tags: N-terminal GST; dsDNA, one strand shown
Outline: as §1

ELK3 = target: T6, ELK3 (Homo sapiens, UniProt P41970 1-407); settings: protein: recombinant; tags: N-terminal GST; dsDNA, one strand shown
T6 sequence: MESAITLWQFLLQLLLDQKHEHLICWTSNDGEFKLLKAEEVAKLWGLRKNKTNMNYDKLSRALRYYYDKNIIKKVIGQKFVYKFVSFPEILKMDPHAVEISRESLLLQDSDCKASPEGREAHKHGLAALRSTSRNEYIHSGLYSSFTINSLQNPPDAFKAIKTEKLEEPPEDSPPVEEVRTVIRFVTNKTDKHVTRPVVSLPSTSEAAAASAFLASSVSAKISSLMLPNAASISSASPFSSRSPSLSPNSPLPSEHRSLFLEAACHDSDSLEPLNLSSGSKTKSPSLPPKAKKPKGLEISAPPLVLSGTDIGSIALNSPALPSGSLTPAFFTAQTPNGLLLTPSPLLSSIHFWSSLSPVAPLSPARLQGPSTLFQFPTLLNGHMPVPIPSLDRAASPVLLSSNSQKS
Outline: as §1

FEV = target: T7, FEV (Homo sapiens, UniProt Q99581 1-238); settings: protein: recombinant; tags: N-terminal GST; dsDNA, one strand shown
T7 sequence: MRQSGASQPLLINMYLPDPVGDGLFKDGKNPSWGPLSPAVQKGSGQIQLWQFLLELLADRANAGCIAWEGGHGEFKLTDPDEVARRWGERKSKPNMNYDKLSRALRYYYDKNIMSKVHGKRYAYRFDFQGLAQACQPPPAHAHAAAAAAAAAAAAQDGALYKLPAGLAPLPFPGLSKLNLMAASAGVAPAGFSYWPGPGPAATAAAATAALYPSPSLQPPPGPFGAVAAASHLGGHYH
Outline: as §1

ETV5 = ETV5 (Homo sapiens, UniProt P41161 1-510); settings: protein: recombinant; tags: N-terminal GST; dsDNA, one strand shown
Outline: as §1

HSF1 = HSF1 (Homo sapiens, UniProt Q00613 1-529); settings: protein: recombinant; tags: N-terminal GST; chain copies: 3; dsDNA, one strand shown
Outline: as §1

SPIC = target: T8, SPIC (Homo sapiens, UniProt Q8N5J4 1-248); settings: protein: recombinant; tags: N-terminal GST; dsDNA, one strand shown
T8 sequence: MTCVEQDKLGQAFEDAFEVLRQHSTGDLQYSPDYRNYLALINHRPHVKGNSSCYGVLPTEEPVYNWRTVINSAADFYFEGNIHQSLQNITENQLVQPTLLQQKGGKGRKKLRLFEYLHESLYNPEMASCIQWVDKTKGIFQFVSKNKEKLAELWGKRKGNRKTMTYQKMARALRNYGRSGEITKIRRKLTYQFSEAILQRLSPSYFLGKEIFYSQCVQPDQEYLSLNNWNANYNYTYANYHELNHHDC
Outline: as §1

ELF4 = ELF4 (Homo sapiens, UniProt Q99607 1-663); settings: protein: recombinant; tags: N-terminal GST; dsDNA, one strand shown
Outline: as §1

ELK4 = target: T9, ELK4 (Homo sapiens, UniProt P28324-2 1-405); settings: protein: recombinant; tags: N-terminal GST; dsDNA, one strand shown
T9 sequence: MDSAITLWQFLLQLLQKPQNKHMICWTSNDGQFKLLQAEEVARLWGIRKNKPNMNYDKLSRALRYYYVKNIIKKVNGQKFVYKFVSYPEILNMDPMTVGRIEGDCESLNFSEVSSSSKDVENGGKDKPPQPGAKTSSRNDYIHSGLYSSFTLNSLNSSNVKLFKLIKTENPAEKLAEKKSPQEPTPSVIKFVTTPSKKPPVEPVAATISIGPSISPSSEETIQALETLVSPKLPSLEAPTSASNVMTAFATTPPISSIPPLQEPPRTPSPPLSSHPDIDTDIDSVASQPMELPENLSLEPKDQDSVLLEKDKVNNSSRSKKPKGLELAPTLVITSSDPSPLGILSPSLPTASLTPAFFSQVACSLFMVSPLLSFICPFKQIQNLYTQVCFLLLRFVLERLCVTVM
Outline: as §1

ETV2 = target: T10, ETV2 (Homo sapiens, UniProt O00321 1-342); settings: protein: recombinant; tags: N-terminal GST; dsDNA, one strand shown
T10 sequence: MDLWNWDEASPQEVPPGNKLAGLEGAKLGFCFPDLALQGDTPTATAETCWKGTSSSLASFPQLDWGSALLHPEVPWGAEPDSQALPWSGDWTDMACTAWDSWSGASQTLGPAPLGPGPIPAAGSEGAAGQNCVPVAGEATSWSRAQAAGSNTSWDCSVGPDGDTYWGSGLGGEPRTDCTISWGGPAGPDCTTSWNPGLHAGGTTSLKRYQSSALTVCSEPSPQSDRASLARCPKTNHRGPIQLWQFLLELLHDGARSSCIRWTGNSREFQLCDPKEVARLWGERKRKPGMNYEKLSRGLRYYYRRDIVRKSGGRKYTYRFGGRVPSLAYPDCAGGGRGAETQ
Outline: as §1

ELF3 = target: T11, ELF3 (Homo sapiens, UniProt P78545 1-371); settings: protein: recombinant; tags: N-terminal GST; dsDNA, one strand shown
T11 sequence: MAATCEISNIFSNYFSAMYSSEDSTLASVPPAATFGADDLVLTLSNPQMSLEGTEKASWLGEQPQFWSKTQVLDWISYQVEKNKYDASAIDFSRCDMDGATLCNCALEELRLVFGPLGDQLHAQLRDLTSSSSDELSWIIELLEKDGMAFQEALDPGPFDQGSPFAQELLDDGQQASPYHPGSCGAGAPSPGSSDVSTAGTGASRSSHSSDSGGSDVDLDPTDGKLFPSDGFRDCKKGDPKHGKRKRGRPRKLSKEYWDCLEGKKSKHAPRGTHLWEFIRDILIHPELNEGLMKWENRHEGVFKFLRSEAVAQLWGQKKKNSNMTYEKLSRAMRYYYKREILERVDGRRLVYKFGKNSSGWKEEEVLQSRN
Outline: as §1

CRX = CRX (Homo sapiens, UniProt O43186 1-299); settings: protein: recombinant; tags: N-terminal GST; dsDNA, one strand shown
Outline: as §1

ETV1 = ETV1 (Homo sapiens, UniProt P50549 1-477); settings: protein: recombinant; tags: N-terminal GST; dsDNA, one strand shown
Outline: as §1

CRX, sequence (O43186 whole entry): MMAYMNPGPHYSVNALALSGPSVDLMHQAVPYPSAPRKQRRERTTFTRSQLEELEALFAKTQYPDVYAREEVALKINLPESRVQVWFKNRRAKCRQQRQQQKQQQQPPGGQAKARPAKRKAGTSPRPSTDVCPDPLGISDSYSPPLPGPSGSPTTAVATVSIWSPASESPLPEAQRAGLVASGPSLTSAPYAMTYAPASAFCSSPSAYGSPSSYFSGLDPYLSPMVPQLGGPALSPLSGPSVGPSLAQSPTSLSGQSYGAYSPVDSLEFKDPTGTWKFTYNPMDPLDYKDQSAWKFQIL
ELF1, sequence (P32519 whole entry): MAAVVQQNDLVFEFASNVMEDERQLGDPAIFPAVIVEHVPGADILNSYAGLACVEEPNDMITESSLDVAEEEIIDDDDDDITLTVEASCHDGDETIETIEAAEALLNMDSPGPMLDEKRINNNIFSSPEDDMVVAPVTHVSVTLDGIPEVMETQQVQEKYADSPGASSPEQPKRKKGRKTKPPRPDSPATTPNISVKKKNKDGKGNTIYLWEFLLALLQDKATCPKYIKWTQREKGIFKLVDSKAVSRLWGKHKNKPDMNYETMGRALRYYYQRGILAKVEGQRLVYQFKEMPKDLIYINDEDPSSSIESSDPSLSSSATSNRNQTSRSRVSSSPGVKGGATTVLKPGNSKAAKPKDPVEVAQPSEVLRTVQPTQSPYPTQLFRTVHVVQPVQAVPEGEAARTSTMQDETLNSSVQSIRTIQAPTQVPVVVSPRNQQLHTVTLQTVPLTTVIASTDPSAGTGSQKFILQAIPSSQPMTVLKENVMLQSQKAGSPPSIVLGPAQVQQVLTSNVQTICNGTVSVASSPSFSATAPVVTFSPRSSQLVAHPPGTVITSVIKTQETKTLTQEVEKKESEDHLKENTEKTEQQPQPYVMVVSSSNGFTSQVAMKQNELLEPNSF
HSF1, sequence (Q00613 whole entry): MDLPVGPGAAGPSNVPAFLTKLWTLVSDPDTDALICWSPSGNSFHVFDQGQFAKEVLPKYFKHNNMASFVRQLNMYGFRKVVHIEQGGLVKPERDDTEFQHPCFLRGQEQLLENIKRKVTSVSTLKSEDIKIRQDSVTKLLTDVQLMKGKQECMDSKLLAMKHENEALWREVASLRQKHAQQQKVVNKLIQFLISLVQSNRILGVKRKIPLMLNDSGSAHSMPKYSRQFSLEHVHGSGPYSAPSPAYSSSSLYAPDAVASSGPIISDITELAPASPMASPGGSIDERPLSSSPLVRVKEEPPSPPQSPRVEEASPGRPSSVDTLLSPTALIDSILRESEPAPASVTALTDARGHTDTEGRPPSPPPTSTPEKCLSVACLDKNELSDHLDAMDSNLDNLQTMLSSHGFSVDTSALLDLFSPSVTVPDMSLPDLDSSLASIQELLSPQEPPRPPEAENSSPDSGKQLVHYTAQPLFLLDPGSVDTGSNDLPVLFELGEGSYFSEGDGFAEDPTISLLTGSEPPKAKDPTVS
ETV1, sequence (P50549 whole entry): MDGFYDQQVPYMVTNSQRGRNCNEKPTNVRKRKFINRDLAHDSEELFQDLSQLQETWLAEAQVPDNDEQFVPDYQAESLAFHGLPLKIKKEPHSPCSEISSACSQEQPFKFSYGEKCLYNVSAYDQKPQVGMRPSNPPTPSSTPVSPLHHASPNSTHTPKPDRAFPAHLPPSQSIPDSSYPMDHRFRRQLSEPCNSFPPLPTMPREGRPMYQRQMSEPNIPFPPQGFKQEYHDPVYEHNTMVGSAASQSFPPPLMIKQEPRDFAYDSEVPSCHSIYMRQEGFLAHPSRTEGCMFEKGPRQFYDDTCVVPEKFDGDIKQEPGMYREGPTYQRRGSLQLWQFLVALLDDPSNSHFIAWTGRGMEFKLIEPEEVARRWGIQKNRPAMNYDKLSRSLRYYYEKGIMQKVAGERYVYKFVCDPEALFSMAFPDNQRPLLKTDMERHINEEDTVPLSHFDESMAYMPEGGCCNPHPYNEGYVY
ETV5, sequence (P41161 whole entry): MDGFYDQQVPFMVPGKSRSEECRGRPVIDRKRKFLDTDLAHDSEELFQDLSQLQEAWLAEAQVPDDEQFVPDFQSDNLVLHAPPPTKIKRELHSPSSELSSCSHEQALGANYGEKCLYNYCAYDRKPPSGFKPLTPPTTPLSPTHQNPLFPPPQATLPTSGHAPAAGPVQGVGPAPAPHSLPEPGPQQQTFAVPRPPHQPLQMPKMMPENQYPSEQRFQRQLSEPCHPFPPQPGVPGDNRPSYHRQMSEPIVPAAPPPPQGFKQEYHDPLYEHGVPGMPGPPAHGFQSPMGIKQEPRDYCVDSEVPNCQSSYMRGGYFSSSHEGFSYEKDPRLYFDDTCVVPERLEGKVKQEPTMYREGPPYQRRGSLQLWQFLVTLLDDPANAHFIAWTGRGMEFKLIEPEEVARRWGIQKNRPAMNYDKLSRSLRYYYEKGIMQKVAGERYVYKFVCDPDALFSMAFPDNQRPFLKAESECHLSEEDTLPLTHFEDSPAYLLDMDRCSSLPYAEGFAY
SPIB, sequence (Q01892 whole entry): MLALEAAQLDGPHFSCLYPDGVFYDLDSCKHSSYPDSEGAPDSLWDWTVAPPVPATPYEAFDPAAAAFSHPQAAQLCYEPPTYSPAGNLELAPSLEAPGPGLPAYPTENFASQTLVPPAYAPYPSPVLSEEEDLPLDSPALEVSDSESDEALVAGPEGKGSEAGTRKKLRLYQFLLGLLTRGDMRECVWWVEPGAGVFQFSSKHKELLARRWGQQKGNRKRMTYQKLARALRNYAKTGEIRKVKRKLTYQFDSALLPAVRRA
ELF4, sequence (Q99607 whole entry): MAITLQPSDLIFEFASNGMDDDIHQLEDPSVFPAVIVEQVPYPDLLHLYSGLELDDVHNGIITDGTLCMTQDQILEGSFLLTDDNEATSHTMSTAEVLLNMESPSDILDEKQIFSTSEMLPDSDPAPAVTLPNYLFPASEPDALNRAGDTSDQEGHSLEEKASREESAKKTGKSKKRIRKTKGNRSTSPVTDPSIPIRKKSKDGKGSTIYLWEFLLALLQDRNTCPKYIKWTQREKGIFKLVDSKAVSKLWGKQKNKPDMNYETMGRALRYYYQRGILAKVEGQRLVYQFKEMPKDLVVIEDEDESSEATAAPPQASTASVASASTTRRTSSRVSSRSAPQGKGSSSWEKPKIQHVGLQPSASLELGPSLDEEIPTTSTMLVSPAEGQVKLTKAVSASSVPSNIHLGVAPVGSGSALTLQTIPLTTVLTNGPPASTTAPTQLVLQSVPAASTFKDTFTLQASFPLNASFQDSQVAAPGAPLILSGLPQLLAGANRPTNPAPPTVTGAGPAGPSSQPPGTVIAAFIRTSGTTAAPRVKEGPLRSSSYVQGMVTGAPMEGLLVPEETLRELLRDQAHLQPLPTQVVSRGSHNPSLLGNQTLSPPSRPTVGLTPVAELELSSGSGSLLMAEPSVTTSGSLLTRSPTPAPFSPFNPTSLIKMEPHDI

TCTTCA
binding signal (FLI1): 1.43 fold enrichment (6-mer frequency, TF over GST control) | binding signal (ELK1): 1.19 fold enrichment (6-mer frequency, TF over GST control) | binding signal (GABPA): 1.16 fold enrichment (6-mer frequency, TF over GST control) | binding signal (ERG): 1.16 fold enrichment (6-mer frequency, TF over GST control) | binding signal (ELF1): 1.33 fold enrichment (6-mer frequency, TF over GST control) | binding signal (EHF): 1.14 fold enrichment (6-mer frequency, TF over GST control) | binding signal (SPI1): 1.21 fold enrichment (6-mer frequency, TF over GST control) | binding signal (SPIB): 1.27 fold enrichment (6-mer frequency, TF over GST control) | binding signal (ELK3): 1.27 fold enrichment (6-mer frequency, TF over GST control) | binding signal (FEV): 1.15 fold enrichment (6-mer frequency, TF over GST control) | binding signal (ETV5): 1.17 fold enrichment (6-mer frequency, TF over GST control) | binding signal (HSF1): 1.24 fold enrichment (6-mer frequency, TF over GST control) | binding signal (SPIC): 1.14 fold enrichment (6-mer frequency, TF over GST control) | binding signal (ELF4): 1.2 fold enrichment (6-mer frequency, TF over GST control) | binding signal (ELK4): 1.07 fold enrichment (6-mer frequency, TF over GST control) | binding signal (ETV2): 1.18 fold enrichment (6-mer frequency, TF over GST control) | binding signal (ELF3): 1.46 fold enrichment (6-mer frequency, TF over GST control) | binding signal (CRX): 1.14 fold enrichment (6-mer frequency, TF over GST control) | binding signal (ETV1): 1.28 fold enrichment (6-mer frequency, TF over GST control)
